# Test results: PubChem BioAssay (NCI)
# Several values for one entry are separate records, joined by “and”; a condition that tells them apart may be missing. Identical values can stand only once. About 83,000 compounds went through this panel and 20% of them were active in at least one assay; those are over-represented in the sample as a whole.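 Assay: single dose, 48 h. Readout: percent growth (0 = no net growth; negative = cell death). Active: <10.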 A number with no mark means an inactive call. Activity calls are given as the source filed them.
# System: MDA-MB-468 breast
# Experiment: NCI-60 one-dose screen, 48 h (100 = growth as untreated, 0 = no growth, -100 = all killed)
# Details: 10 µM unless noted
row,SMILES,growth
1,COc1ccc(C2C(C#N)=C(N)Oc3c2sc2c(F)cccc32)cc1 (stereo unspecified),40.6%
2,O=C(NC1CCCCC1)OCc1c(COC(=O)NC2CCCCC2)c(-c2ccc(Cl)c(Cl)c2)n2c1CCC2,-61.7% (active)
3,CCCCCc1ccnc(CC(=O)c2ccc(OC)cc2)c1,65.5%
4,COc1ccc(C/C(C)=C(\c2ccc(O)cc2)c2ccc(OCCN3CCCCC3)cc2)cc1,70.2%
5,O=C(CSc1nc2ccccc2[nH]1)c1ccc(N2CCOCC2)cc1,87.6%
6,CCCc1cc(NC)nc(S(=O)(=O)CC)n1,119%
7,O=C(CCl)Oc1ccc([N+](=O)[O-])cc1,112%
8,CC1CCN(C(=O)CCCl)c2ccccc21 (stereo unspecified),108%
9,CN1CCC(OC2c3ccccc3CCc3ccccc32)CC1,89.6%
10,CC1OS(=O)OC1C (stereo unspecified),96.4% and 96.2%
11,CCOC(=O)c1cnc2sc(-c3ccc(OC)cc3)nc2c1Cl,90.4%
12,COc1cc2c3c(n(CCCN4CCCC4)c(=O)c2cc1OC)-c1cc2c(cc1C3=O)OCO2,84.1%
13,N#C/C(=C\c1cn(Cc2ccccc2)c2ccccc12)C(=O)Nc1ncc(Cc2ccccc2Cl)s1,-14.7% (active)
14,CCCCC1=c2c([nH]c3ccc(OC)cc23)=NC2C=CC=NC12 (stereo unspecified),-23.5% (active)
15,O=C1/C(=C/c2ccc(F)cc2)Cc2ccccc21,96%
16,Brc1cccc(-c2cc(-c3cnc4c(c3)OCCO4)n[nH]2)c1,7.76% (active)
17,Cn1c(COC(=O)NCCN2CCOCC2)nc2c(N3CCOCC3)nc(-c3ccccc3)nc21,-69.1% (active)
18,Oc1[nH]c2ccccc2c1Nn1c(N=N/C=c2/ccc3c(c2)C=NN=3)n[nH]c1=S,107%
19,N#Cc1ccc(-n2nnc3ccccc32)cc1C#N,99.5%
20,CCCCC[C@H]1C/C=C2/C(=O)C(Cl)=C[C@@H]2C/C=C\CCCC(=O)O[C@@H](CCCCC)C/C=C2/C(=O)C(Cl)=C[C@@H]2C/C=C\CCCC(=O)O1,-46% (active)
21,Cc1scc2c1N(C(=O)CN1CCN(C)CC1)c1ccccc1NC2=O,101%

row,SMILES,growth
1,COc1ccc(-c2ncc(-c3ccccc3)[nH]2)cc1OC,89.1%
2,CCCCCC(=O)OCC(=O)O[C@@H]1C[C@]2(C(C)C)O[C@@]1(C)[C@@H]1CC[C@@H](C)[C@H]1[C@@H]2OC(=O)/C=C/c1ccccc1,70%
3,CCN(CC)c1cc(C)c(Cc2c(OC)ccc3ccccc23)cc1C,99.6%
4,O=c1c2cc(F)ccc2sc2c(NCCN3CCCC3)nc3ccccc3c12,65.8%
5,C=CCn1c(SCC(=O)Nc2ccc(C(=O)/C=C/c3cc4cc(OC)ccc4nc3Cl)cc2)nnc1-c1ccc(Br)cc1,85.7%
6,CCOC(=O)c1nnn(-c2no[n+]([O-])c2-c2ccc(OC)cc2)c1COc1cccc2cccnc12,33.6%
7,c1ccc2c(c1)[nH]c1c2cc[n+]2cc3c(cc12)CCCC3,-14.5% (active)
8,CCOC(=O)C1(CC(C)C)CCOC1=O (stereo unspecified),99.7%
9,C=C1c2nc3ccccc3n2C=C(c2cccc(Cl)c2)N1Cc1ccc(OC)cc1,32%
10,CCCCCC(=O)c1ccc(OCCCN2CCN(C(=O)OCC)CC2)cc1,47.5%
11,C/C=C(/C)C(=O)OC1C=C(CO)C(=O)C(OC(=O)C(C)(O)C(C)Cl)C1C(C)C (stereo unspecified),-51.9% (active)
12,Cc1c(Cl)cccc1N=C=S,97.8%
13,CCN(CCO)CCC(=O)c1ccc([N+](=O)[O-])cc1,98.1%
14,N#Cc1c(N)nc(Nc2nc3ccccc3[nH]2)nc1-c1ccc(Cl)cc1,111%
15,CC1=CC(=O)c2ccccc2C1=O,111%
16,O=S(=O)(NCCNc1nccc(-c2c(-c3cccc(F)c3)nc3sccn23)n1)c1ccc(Br)cc1,78.3%
17,Cc1nc(-c2cc3ccccc3oc2=O)ccc1C(=O)/C=C/c1ccc(Cl)c(Cl)c1,110%
18,O=c1c2ccccc2sc2c(N3CCCC3)nc3ccccc3c12,98.6%
19,COc1ccc(C(C)=C(c2ccc(OCCN3CCCCCC3)cc2)c2ccc(OCCN3CCCCCC3)cc2)cc1,-69.5% (active)
20,CC(=O)[C@H]1CCC/C=C/[C@@H]2C[C@H](O)C[C@H]2[C@H](O)/C=C/C(=O)O1,-34.9% (active)
